A short description of assay [1]: NCI Yeast Anticancer Drug Screen. Data for the rad50 strain (AID 155).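 Further: 0% = growth of vehicle-only cultures of the same strain.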 As to conditions: S. cerevisiae rad50 strain growth inhibition, stronger effect = higher value. Put shortly: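 Readout: growth inhibition relative to vehicle-treated cultures. Compound exposure was carried out in a genetically defined yeast strain deficient in DNA damage repair.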
Assay [2] in a line: NCI Yeast Anticancer Drug Screen. Data for the mec2-1 strain (AID 157). The conditions noted are these: S. cerevisiae mec2-1 strain, stronger effect = higher value. An outline of the steps:
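Vehicle-treated cultures served as reference for growth inhibition of compound-exposed mec2-1 yeast.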

Assay [3] in a line: NCI Yeast Anticancer Drug Screen. Data for the sgs1 mgt1 strain (AID 161).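 Further: 0% = growth of cultures given vehicle only.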 The conditions noted are these: S. cerevisiae sgs1 mgt1 strain, stronger effect = higher value. An outline of the steps:
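Test agents were incubated with a DNA-repair-mutant yeast strain. Growth was then read and compared against vehicle-treated controls.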

The nature of assay [4]: NCI Yeast Anticancer Drug Screen. Data for the cln2 rad14 strain (AID 165).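 Further: 0% = growth equal to vehicle treated cultures.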 The conditions noted are these: S. cerevisiae cln2 rad14 strain, stronger effect = higher value. An outline of the steps:
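Each compound was tested on cln2 rad14 yeast. Inhibition of growth was calculated against vehicle-exposed controls.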

Assay [5] can be described thus: NCI Yeast Anticancer Drug Screen. Data for the bub3 strain (AID 167). As to conditions: S. cerevisiae bub3 mutant strain, stronger effect = higher value. Put shortly:
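Readout: yeast growth inhibition, expressed relative to vehicle-only wells. The test organism is a mutant strain from a panel with lesions in DNA repair or checkpoint genes.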

A short description of assay [6]: NCI Yeast Anticancer Drug Screen. Data for the mlh1 rad18 strain (AID 175). As to conditions: S. cerevisiae mlh1 rad18 strain growth inhibition, stronger effect = higher value. An outline of the steps: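 Vehicle-treated cultures served as the reference for growth inhibition in a yeast strain carrying DNA damage repair alterations exposed to each compound.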
Where [7] appears, read: at 5.0 µM (retest, dose inferred, filed as 0.5).
Setting [8] is: at 50.0 µM (retest, dose inferred, filed as 5.0).

The panel holds about 79,000 compounds, 15% with a hit somewhere; the sample as a whole holds those more often. A number with no mark means an inactive call. Calls of active or inactive are those of the source. No stated cut-off is given here; in the data, active means growth inhibition above about 70%; inactive means the rest.

For `C=CCCCCCCCCC(=O)ON(Cc1ccc(O)c(OC)c1)C(=O)C(F)(F)F`, the growth inhibition is 3% in assay [1] (setting [7]); 73% (active) in assay [1] (setting [8]); 70.7% (active) in assay [1] (at 50.0 µM); -7% in assay [2] (setting [7]); 66% in assay [2] (setting [8]); 84.3% (active) in assay [2] (at 50.0 µM). In addition, the growth inhibition was -8% in assay [3] (setting [7]); 67% in assay [3] (setting [8]); 89.2% (active) in assay [3] (at 50.0 µM); 20% in assay [4] (setting [7]); 61% in assay [4] (setting [8]); 85.5% (active) in assay [4] (at 50.0 µM). Moreover, the growth inhibition in assay [5] (setting [7]) is -12%; in assay [5] (setting [8]), 40%; in assay [5] (at 50.0 µM), 90.5% (active); in assay [6] (setting [7]), 7%; in assay [6] (setting [8]), 86% (active); in assay [6] (at 50.0 µM) it was 85.9% (active).

As to `Nc1ccc2c(c1)C(=O)c1ccccc1-2`, the growth inhibition in assay [1] (setting [7]) is 9%; in assay [1] (setting [8]), 57%; in assay [1] (at 50.0 µM) it was 68.2%; in assay [2] (setting [7]) it was 3%; in assay [2] (setting [8]), 15%; in assay [2] (at 50.0 µM), 26.1%. The growth inhibition in assay [3] (setting [7]) was 0%; in assay [3] (setting [8]), 6%; in assay [3] (at 50.0 µM) it was 21.4%; in assay [4] (setting [7]), 1%; in assay [4] (setting [8]), 7%; in assay [4] (at 50.0 µM), 11.6%. The growth inhibition in assay [5] (setting [7]) is 2%; in assay [5] (setting [8]) it was 9%; in assay [5] (at 50.0 µM), -6.55%; in assay [6] (setting [7]), 2%; in assay [6] (setting [8]), 25%; in assay [6] (at 50.0 µM), 14.2%.

With `COCCOC1=C(Cl)C(=O)c2c(O)ccc(O)c2C1=O`, the growth inhibition in assay [1] (setting [7]) was 97% (active); in assay [1] (setting [8]), 98% (active); in assay [1] (at 50.0 µM), 90.5% (active); in assay [2] (setting [7]), 99% (active); in assay [2] (setting [8]), 98% (active); in assay [2] (at 50.0 µM) it was 90.7% (active). The growth inhibition is 94% (active) in assay [3] (setting [7]); 99% (active) in assay [3] (setting [8]); 92.4% (active) in assay [3] (at 50.0 µM); 69% in assay [4] (setting [7]); 99% (active) in assay [4] (setting [8]); 90.5% (active) in assay [4] (at 50.0 µM). In addition, the growth inhibition in assay [5] (setting [7]) was 100% (active); in assay [5] (setting [8]), 99% (active); in assay [5] (at 50.0 µM), 90.3% (active); in assay [6] (setting [7]), 99% (active); in assay [6] (setting [8]) it was 98% (active); in assay [6] (at 50.0 µM) it was 89.2% (active).

Turning to `CCCC(=O)Oc1ccc([N+](=O)[O-])cc1`, the growth inhibition in assay [1] (setting [7]) was 4%; in assay [1] (setting [8]), 23%; in assay [1] (at 50.0 µM), 28.4%; in assay [2] (setting [7]), 2%; in assay [2] (setting [8]), 13%; in assay [2] (at 50.0 µM), 29%. Besides, the growth inhibition was -1% in assay [3] (setting [7]); 8% in assay [3] (setting [8]); 11.1% in assay [3] (at 50.0 µM); 2% in assay [4] (setting [7]); 6% in assay [4] (setting [8]); 34.9% in assay [4] (at 50.0 µM). Besides, the growth inhibition in assay [5] (setting [7]) was 4%; in assay [5] (setting [8]) it was 12%; in assay [5] (at 50.0 µM) it was 4.5%; in assay [6] (setting [7]) it was 4%; in assay [6] (setting [8]), 13%; in assay [6] (at 50.0 µM), 13.1%.

As for `OC1c2ccccc2C2(O)C1C(c1ccccc1)C(c1ccccc1)C2(O)c1ccccc1` (stereo not given), the growth inhibition in assay [1] (setting [7]) is 32%; in assay [1] (setting [8]), 95% (active); in assay [1] (at 50.0 µM) it was 96.7% (active); in assay [2] (setting [7]) it was -1%; in assay [2] (setting [8]), 97% (active); in assay [2] (at 50.0 µM), 97% (active). For the same compound, the growth inhibition is 25% in assay [3] (setting [7]); 96% (active) in assay [3] (setting [8]); 98% (active) in assay [3] (at 50.0 µM); -4% in assay [4] (setting [7]); 94% (active) in assay [4] (setting [8]); 95.1% (active) in assay [4] (at 50.0 µM). For the same compound, the growth inhibition was -1% in assay [5] (setting [7]); 95% (active) in assay [5] (setting [8]); 94.8% (active) in assay [5] (at 50.0 µM); 30% in assay [6] (setting [7]); 94% (active) in assay [6] (setting [8]); 95.7% (active) in assay [6] (at 50.0 µM).

For the compound `Cn1nc(-c2ccc3c(c2)OCO3)[n+]([O-])c2c(=O)n(C)c(=O)nc1-2`, the growth inhibition in assay [1] (setting [7]) was -2%; in assay [1] (setting [8]), 79% (active); in assay [1] (at 50.0 µM) it was 99.2% (active); in assay [2] (setting [7]), -7%; in assay [2] (setting [8]), 97% (active); in assay [2] (at 50.0 µM), 99.7% (active). Moreover, the growth inhibition was 0% in assay [3] (setting [7]); 98% (active) in assay [3] (setting [8]); 99.5% (active) in assay [3] (at 50.0 µM); -6% in assay [4] (setting [7]); 97% (active) in assay [4] (setting [8]); 98.2% (active) in assay [4] (at 50.0 µM). Also, the growth inhibition in assay [5] (setting [7]) is -8%; in assay [5] (setting [8]) it was 96% (active); in assay [5] (at 50.0 µM), 99.4% (active); in assay [6] (setting [7]), -7%; in assay [6] (setting [8]), 97% (active); in assay [6] (at 50.0 µM), 99.5% (active).

Consider `COC(=O)c1c2oc3c(C(=O)OC)cccc3nc-2cc(N)c1=O`, for which the growth inhibition in assay [1] (setting [7]) was 0%; in assay [1] (setting [8]), 19%; in assay [1] (at 50.0 µM), 30.2%; in assay [2] (setting [7]) it was 22%; in assay [2] (setting [8]), 56%; in assay [2] (at 50.0 µM) it was 25.7%. Besides, the growth inhibition in assay [3] (setting [7]) is 6%; in assay [3] (setting [8]), 22%; in assay [3] (at 50.0 µM), 8.8%; in assay [4] (setting [7]), -5%; in assay [4] (setting [8]) it was -2%; in assay [4] (at 50.0 µM) it was -46.5%. For the same compound, the growth inhibition in assay [5] (setting [7]) was 49%; in assay [5] (setting [8]) it was 59%; in assay [5] (at 50.0 µM) it was 66.5%; in assay [6] (setting [7]), 3%; in assay [6] (setting [8]), 44%; in assay [6] (at 50.0 µM) it was 22.5%.

Turning to `Cc1ccc(NNC(=O)C(O)C(O)C(O)C(O)CO)cc1` (stereo not given), the growth inhibition in assay [1] (setting [7]) was 98% (active); in assay [1] (setting [8]) it was 98% (active); in assay [1] (at 50.0 µM), -2.2%; in assay [2] (setting [7]), 99% (active); in assay [2] (setting [8]), 99% (active); in assay [2] (at 50.0 µM) it was 2.6%. Moreover, the growth inhibition in assay [3] (setting [7]) was 99% (active); in assay [3] (setting [8]), 99% (active); in assay [3] (at 50.0 µM), 7.85%; in assay [4] (setting [7]), 99% (active); in assay [4] (setting [8]), 99% (active); in assay [4] (at 50.0 µM), 41.8%. The growth inhibition was 98% (active) in assay [5] (setting [7]); 99% (active) in assay [5] (setting [8]); 8.25% in assay [5] (at 50.0 µM); 99% (active) in assay [6] (setting [7]); 99% (active) in assay [6] (setting [8]); 1.2% in assay [6] (at 50.0 µM).

Turning to `Cc1ccccc1NC(=S)Nc1ccccc1O`, the growth inhibition was -4% in assay [1] (setting [7]); 81% (active) in assay [1] (setting [8]); 97.2% (active) in assay [1] (at 50.0 µM); -2% in assay [2] (setting [7]); 87% (active) in assay [2] (setting [8]); 94.4% (active) in assay [2] (at 50.0 µM). Moreover, the growth inhibition is 0% in assay [3] (setting [7]); 82% (active) in assay [3] (setting [8]); 90.8% (active) in assay [3] (at 50.0 µM); -5% in assay [4] (setting [7]); 63% in assay [4] (setting [8]); -27.8% in assay [4] (at 50.0 µM). In addition, the growth inhibition is 20% in assay [5] (setting [7]); 98% (active) in assay [5] (setting [8]); 98.3% (active) in assay [5] (at 50.0 µM); -3% in assay [6] (setting [7]); 71% (active) in assay [6] (setting [8]); 95.1% (active) in assay [6] (at 50.0 µM).

`Oc1c(Cl)cc(Cl)cc1C=Nc1cc(C(F)(F)F)ccc1Cl`: the growth inhibition was 76% (active) in assay [1] (setting [7]); 100% (active) in assay [1] (setting [8]); 91.8% (active) in assay [1] (at 50.0 µM); 50% in assay [2] (setting [7]); 99% (active) in assay [2] (setting [8]); 74.4% (active) in assay [2] (at 50.0 µM). Moreover, the growth inhibition is 46% in assay [3] (setting [7]); 100% (active) in assay [3] (setting [8]); 91.7% (active) in assay [3] (at 50.0 µM); 8% in assay [4] (setting [7]); 76% (active) in assay [4] (setting [8]); 55.1% in assay [4] (at 50.0 µM). For the same compound, the growth inhibition was 5% in assay [5] (setting [7]); 50% in assay [5] (setting [8]); 77.4% (active) in assay [5] (at 50.0 µM); 50% in assay [6] (setting [7]); 99% (active) in assay [6] (setting [8]); 85.9% (active) in assay [6] (at 50.0 µM).

For the origin of these results see PubChem BioAssay (NCI).
